In the supplement of paper PMC11634586:
Unmarked numbers belong to inactive results.

What follows are compounds tested on NCI-H1688 (assay: inhibition of cell viability relative to untreated control (fraction); higher = stronger growth inhibition, active = 0.5 or more). Settings: 30 µM; 24 h.
Outline: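 After seeding at 3 × 10^3 cells/well in 96-well plates and a 24 h wait, NCI-H1688 small cell lung cancer cells received a natural compound library (TargetMol) at 30 µM for 24 h, kept at 37°C with 5% CO2. Triplicate readings of Cell Counting Kit-8 absorbance at 450 nm measured viability. Each value is the inhibition of cell viability as a fraction, derived from viability normalised to untreated cells.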

Question: For `O=C(O)CCc1ccc(O)cc1` [Phloretic acid], which “inhibition of cell viability” value is on record?
Answer: Its value is 0.081.

Question: With `CC(=O)OC(C)C(C)C(=O)OCC12C3CC(C)(C)[C@H](O[C@@H]1C[C@]1(C)C3=CCC3C4(C)CCC(O[C@@H]5O[C@H](C(=O)O)[C@@H](O[C@H]6O[C@H](CO)[C@@H](O)[C@H](O)[C@H]6O)[C@H](O)[C@H]5O[C@@H]5OC[C@@H](O)[C@H](O)[C@H]5O)[C@](C)(CO)C4CCC31C)C2O` (stereo partly specified) [Sodium Aescinate] as the compound, how does the “inhibition of cell viability” value read?
Answer: Its value is 0.524 (active).

Question: For `CC(C)=CCC[C@](C)(O[C@@H]1O[C@H](CO[C@@H]2O[C@H](CO)[C@@H](O)[C@H](O)[C@H]2O)[C@@H](O)[C@H](O)[C@H]1O)[C@H]1CC[C@]2(C)[C@@H]1[C@H](O)C[C@@H]1[C@@]3(C)CC[C@H](O[C@@H]4O[C@H](CO)[C@@H](O)[C@H](O)[C@H]4O[C@@H]4O[C@H](CO)[C@@H](O)[C@H](O)[C@H]4O)C(C)(C)[C@@H]3CC[C@]12C` [Ginsenoside Rb1], which “inhibition of cell viability” value is on record?
Answer: Its value is -0.0384.

Question: How did the “inhibition of cell viability” value turn out when `C=C[C@](C)(O)CC[C@@H]1[C@@]2(C)CCCC(C)(C)[C@@H]2CC[C@@]1(C)O` [Sclareol] was run?
Answer: Its value is 0.318.

Question: Which “inhibition of cell viability” value does the source give for `CC[C@H](CC[C@@H](C)[C@H]1CC[C@H]2[C@@H]3CC=C4C[C@@H](O)CC[C@]4(C)[C@H]3CC[C@]12C)C(C)C` [Beta-Sitosterol] here?
Answer: Its value is 0.185.

Question: How did the “inhibition of cell viability” value turn out when `Cc1nc(C)c(C)nc1C` [Tetramethylpyrazine] was run?
Answer: Its value is 0.202.

Question: `CC[C@H](C)[C@H](N)C(=O)O` [isoleucine] was tested. Which “inhibition of cell viability” value did it give?
Answer: Its value is -0.178.

Question: `CC(C)=CCCC(C)CCO` (stereo unspecified) [Citronellol] was tested. Which “inhibition of cell viability” value did it give?
Answer: Its value is 0.283.

Question: With `COc1cc(C2Oc3cc([C@H]4Oc5cc(O)cc(O)c5C(=O)[C@@H]4O)ccc3OC2CO)ccc1O` (stereo partly specified) [Silibinin] as the compound, how does the “inhibition of cell viability” value read?
Answer: The value was 0.0271.

Question: With `C=C1C(=O)O[C@@H]2/C=C(\C)CC/C=C(\C)CC[C@@H]12` [Costunolide] as the compound, how does the “inhibition of cell viability” value read?
Answer: Its value is 0.333.

Question: Which “inhibition of cell viability” value does the source give for `C[C@@H]1CCCCCCCCCCCCC(=O)C1` [Muscone] here?
Answer: Its value is -0.148.

Question: For `OCC1OC(OC2C(CO)OC(O)C(O)C2O)C(O)C(O)C1O` [D-Cellobiose], which “inhibition of cell viability” value is on record?
Answer: The value was -0.12.

Question: How did the “inhibition of cell viability” value turn out when `O=C1C[C@@H](c2ccc(O)cc2)Oc2cc(O)cc(O)c21` [Naringenin] was run?
Answer: The value was -0.726.

Question: How did the “inhibition of cell viability” value turn out when `C[C@H](O)[C@H]1CC[C@H]2[C@@H]3CC[C@@H]4C[C@H](O)CC[C@]4(C)[C@H]3CC[C@]12C` [5Beta-Pregnane-3Alpha,20alpha-Diol] was run?
Answer: Its value is -0.113.

Question: With `O=C(O)[C@@H](O)[C@H](O)[C@H](O)[C@@H](O)C(=O)O` [Mucic Acid] as the compound, how does the “inhibition of cell viability” value read?
Answer: The value was 0.0761.

Question: For `C[C@H](CCC(=O)O)[C@H]1CC[C@H]2[C@@H]3[C@H](O)C[C@@H]4C[C@H](O)CC[C@]4(C)[C@H]3C[C@H](O)[C@]12C` [Cholic Acid], which “inhibition of cell viability” value is on record?
Answer: Its value is -0.419.
